Rows were chosen to be rich in hits. Some 12% of all compounds tested hit in one or more screens of this group.
Pf growth 48h: inhibits P. falciparum growth in the first generation, 48 h. Potency, µM (highest dose often 28.7 µM), for inactives: at the highest dose activity change, negative = inhibition, most hits filed as inhibitors. P. falciparum luciferase growth in erythrocytes, 48 h. 5.9% of 310,000 active. AID 504832; also: % is scaled to controls: 0 for no effect and ±100 for the full control effect
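Cell-based growth assay: transgenic P. falciparum expressing firefly luciferase, cultured in red cells within RPMI 1640 containing 0.5% w/v Albumax, 24 mM bicarbonate and gentamycin. A drop in luciferase activity indicates inhibition.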
SARS PLpro yeast: blocks SARS-CoV papain-like protease in a yeast assay; S. cerevisiae expressing SARS-CoV PLpro, growth rescue; Potency, µM (doses to about 32.9 µM), for the others: at the highest dose activity, positive = growth rescue, hits mostly activators; 0.19% of 330,000 active; AID 485353; calls by dose curve; also: 0% is about no effect; nearly all actives have a fitted effect of over 55% in size
Pf growth 96h: P. falciparum growth inhibition at 96 hour, primary screen for plastid delayed-death inhibitors; P. falciparum luciferase reporter growth, 96 h; Potency, µM (titrated, usually from 28.7 µM), for inactives: top-dose activity change, negative = inhibition, usual class: inhibitors; 6.9% of 320,000 active; AID 504834; also: % is scaled to controls: 0 for no effect and ±100 for the full control effect
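Delayed-death screen, second-generation endpoint: infected erythrocytes, 2% hematocrit, 0.05% parasitemia final; 96 hours at 37 C, 5% CO2; luciferase detection reagent; luminescence decrease equals reduced growth.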
HCV inh: blocks hepatitis C virus; Huh7.5.1 HCVcc-Cre infection, luciferase reporter, 44 h; Potency, µM (titrated, usually from 41.8 µM), for the others: at the highest dose activity change, negative = inhibition, most hits filed as inhibitors; 3.4% of 340,000 active; also: % is scaled to controls: 0 for no effect and ±100 for the full control effect
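Luciferase read-out (15 sec integration) after a 15 min room-temperature substrate step quantifies HCVcc-Cre infection. Cells, 1,000 per well, had compound added 4 h post-plating, then virus at ~0.5 moi, and were cultured 44 h.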
AMA1 RON2 block: disrupts binding of P. falciparum AMA1 to RON2 | Potency, µM (top dose mostly 58.2 µM), for the others: at the top dose activity change, negative = inhibition, hits mostly inhibitors | 0.2% of 360,000 active | AlphaScreen AMA1-biotinylated RON2 peptide binding | AID 720542;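 also: 0% = vehicle wells and -100% = peptide control; nearly all actives have a fitted effect of over 45% in size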
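AMA1 (3D7) with his tag at 25 nM final met compounds first, then biotinylated RON2 peptide at 25 nM; detection used donor plus acceptor beads, 10 µg/mL apiece, read by AlphaScreen after 30 min at room temperature.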
NS1 function inh: influenza NS1 inhibition; 0.4% of 270,000 active; Potency, µM (highest dose often 46.1 µM), for the others: at the top dose activity, positive = more growth; AID 2326; calls by dose curve; also: actives are rising curves; nearly all actives have a fitted effect of over 50% in size
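A cell-based growth assay was used: compounds that relieve NS1-induced slow growth of budding yeast raise OD600. Assay medium was yeast nitrogen base with ammonium sulphate and -URA supplement, pH 6.0, with 2% galactose.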
* marks the source's active call; other numbers are inactive results; i = inactive; ? = inconclusive; / = no result shown; ! = a repeat was not active; [ ] = dose if it differs, or a comment. Unless noted, calls follow the shape of the dose curve; as a rule, active = well fitted curve in the direction sought with a large enough effect; inconclusive = small, poorly fitted or top-dose-only effect, or another doubt; inactive = no such curve, though single readings can be large; an effect the other way counts as inactive or inconclusive. Potency is read from the fitted curve at half-maximal effect.

SMILES	Pf growth 48h	SARS PLpro yeast	Pf growth 96h	HCV inh	AMA1 RON2 block	NS1 function inh
CC(C)(C)Sc1ccccc1S(=O)(=O)C(C)(C)C	25%	0%	11%	-10%	-1%	3%
CC(C)(C)c1ccccc1OCCCCCNCCO	4.1µM*	-11%	-29%	7.9µM*	-10%	-8%
CCO[C@@H]1OC(C(=O)N2CCN(Cc3ccc4c(c3)OCO4)CC2)=C[C@H](C2CCCCC2)[C@H]1CCCO	?	0%	0.93µM*	?	-5%	-16%
CCOC(=O)CC(NC(=O)C(Cc1ccc(N(CCCl)CCCl)cc1)NC(C)=O)C(=O)OCC (stereo not drawn)	9.3µM*	0%	11%	?	-17%	-16%
COc1ccccc1N(CC(=O)N1CCCC1)S(=O)(=O)c1ccc(C)cc1	-11%	-2%	29%	3%	6%	2%
CCc1ccc(CN2CCCC(CCC(=O)N3CCN(c4ccccn4)CC3)C2)o1 (stereo not drawn)	-15%	-5%	?	-22%	2%	1%
Cc1ccc(NC(=O)c2ccc(CSc3ccccn3)cc2)cc1	41%	5%	26%	?	-17%	1%
COc1cc(OC)c(NS(=O)(=O)c2cc3[nH]c(=O)c(=O)[nH]c3cc2C)cc1Cl	?	0%	?	12%	-4%	2%
O=C(Nc1ccc([N+](=O)[O-])cc1Cl)c1cccc([N+](=O)[O-])c1	/	/	/	/	-5%	/
CCN(CC)S(=O)(=O)c1cc(NC(=O)CNc2cccc(S(=O)(=O)N3CCCC3)c2)ccc1C	12µM*	2%	?	0.56µM*	-12%	/
COc1ccc(NC(=O)CSc2nnc(CNC(=O)COc3ccc(Cl)cc3)o2)c(OC)c1	13µM*	7%	9.3µM*	-13%	-13%	-1%
Clc1ccccc1Oc1cnc2ccccc2n1	2.6µM*	4%	-21%	7%	27%	-4%
Cc1ccc(OCCC(=O)OCC(=O)NC2CCS(=O)(=O)C2)cc1 (stereo not drawn)	1%	1%	13%	-4%	-1%	/
CC1CCCC(C)N1C(=O)COC(=O)COc1ccc(C#N)cc1 (stereo not drawn)	/	4%	/	22%	-1%	/
COc1ccccc1CCNC(=O)C(=O)NCC1OCCN1S(=O)(=O)c1ccc2c(c1)OCCO2 (stereo not drawn)	?	/	?	?	-5%	0%
O=C1NC(=Nc2ccccc2)/C(=C/c2ccco2)S1	?	-8%	?	11µM*	-23%	4%
Cc1ccc(C(=O)NC2CCCCCCC2)cc1S(=O)(=O)N1CCOCC1	?	-2%	9.3µM*	?	6%	/
CCN(CC)c1ccc(N=Nc2nn(C)c(C)c2[N+](=O)[O-])cc1	?	9%	3.7µM*	?	-25%[11.6 µM]	5%
Cc1cc(N2CC(C)OC(C)C2)n2cc(-c3ccccc3)nc2n1 (stereo not drawn)	?	-3%	?	-18%	-6%	/
O=[N+]([O-])c1ccc(NN=Cc2ccccc2O)nc1	/	/	/	?	68%	/
Cc1cc(S(=O)(=O)N2CCCC2)ccc1OCC(=O)N1CCC(C(N)=O)CC1	-5%	2%	-7%	5%	-7%	6%
COc1ccc(/C=C2\SC(=Nc3ccccc3OC)NC2=O)cc1	0.33µM*	-16%	34%	?	14%	-62%
NC(=O)NC(=O)CSc1nnc(-c2ccc(Cl)cc2)n1CC1CCCO1 (stereo not drawn)	0%	1%	3%	11%	15%	/
CCC(C)NC(=O)Cn1ccc2cc(S(=O)(=O)N3CCCCCC3)ccc21 (stereo not drawn)	-3%	16%	?	1%	7%	0%
Cc1ccc(C(=O)C(C)CN2CCCCC2)cc1 (stereo not drawn)	13µM*	/	13µM*	/	/	/
SMILES	Pf growth 48h	SARS PLpro yeast	Pf growth 96h	HCV inh	AMA1 RON2 block	NS1 function inh
COc1ccc(-c2[nH]c(-c3ccc4c(c3)OCO4)nc2-c2ccccc2)cc1	?	-31%	?	?	?	-192%
CC(=O)Nc1ccc(N(C(=O)CNC(=O)c2cccs2)C(C(=O)NCC2CCCO2)c2ccccc2)cc1 (stereo not drawn)	-7%	1%	28%	8%	0%	4%
CC(C)Nc1ccc(Cl)cc1[N+](=O)[O-]	8%	-4%	0%	/	/	3%
C=C(C)CSc1nc2sc3c(c2c(=O)n1-c1ccc(C)cc1)CCN(C)C3	1.3µM*	-1%	0.93µM*	?	-1%	7%
COc1cccc(CN(Cc2ccco2)S(=O)(=O)c2ccc(S(=O)(=O)NCc3ccccc3)cc2)c1OC	13µM*	9%	12%	11µM*	-7%	23%
CC1CN(C(=O)C(Sc2ccccc2)c2ccccc2)CC(C)O1 (stereo not drawn)	9%	?	10µM*	-7%	12%[11.6 µM]	2%
O=C(NC1CCCc2ccccc21)c1ccccc1 (stereo not drawn)	-25%	6%	-28%	14%	0%	-8%
COc1ccccc1-n1c(SCC(=O)Nc2cc(C)on2)nc2c([nH]c3ccccc32)c1=O	-21%	6%	12µM*	?	-11%	-20%
COc1ccc(-c2csc(NC(=O)CCN3C(=O)C4CC=CCC4C3=O)n2)cc1OC (stereo not drawn)	10µM*	-2%	?	?	-10%	/
CCOC(=O)c1c(NS(=O)(=O)c2ccccc2)n(CCCOC)c2nc3ccccc3nc12	10µM*	4%	0%	-22%	-12%	9%
OCCNc1nc(Nc2cccc(O)c2)nc2ccccc12	2.3µM*	-1%	0.1µM*	-14%	-17%	9%
COc1ccc(OCC(=O)Nc2ccc3c(c2)nc(CCN2CCC(C)CC2)n3C)cc1	?	-7%	?	16%	-10%	-1%
COc1ccc([C@H]2[C@H](C(=O)C(C)(C)C)N3N=Cc4ccccc4C3C23C(=O)OC(C)(C)OC3=O)cc1 (stereo partly drawn)	-22%	-7%	7%	-8%	11%	7%
O=C1CCCN2N=C(SCC(=O)Nc3ccc(OC(F)(F)F)cc3)SC2=N1	-17%	0%	12µM*	25%	3%	-2%
CCC1(C)OC(=O)NN(c2ccc(C)cc2)C1(C)O (stereo not drawn)	16%	3%	12%	-15%	-1%	1%
C=CCN1C(=O)NC(=O)/C(=C/C=C/c2ccccc2)C1=O	19%	-2%	?	21%	3%	/
Cc1ccc(S(=O)(=O)Nc2ccccc2F)cc1C(=O)NCc1ccco1	-12%	2%	?	12%	6%	/
COC(=O)[C@@H](Cc1c[nH]c2ccccc12)NC(=O)c1ccc2c(c1)OCO2	268%	-2%	i	15%	0%	-9%
O=C(NCc1ccc(Cl)cc1)c1ccc(S(=O)(=O)N2CCCCC2)cc1	?	-6%	?	-16%	6%	/
CCOc1cccc(C(=O)Nc2nc(-c3ccc(S(=O)(=O)N4CCOCC4)cc3)cs2)c1	5.2µM*	2%	/	-28%	-8%	11%
CO[C@@]12[C@@H]3N[C@@H]3CN1C1=C(C(=O)C(N)=C(C)C1=O)[C@@H]2COC(N)=O	/	/	/	?	-16%	/
CCCCNC(=O)Oc1c(Br)cc2sc(=O)oc2c1Br	5%	?	19%	/	/	-72%

Assay outcomes: PubChem, National Center for Advancing Translational Sciences (NCATS)
